Inconclusive results are not listed. Active and inactive are the calls of the source. Calls come from the whole dose curve; as a rule, active = well fitted inhibition curve with a large enough effect; inconclusive = small, poorly fitted or top-dose-only effect; inactive = flat fitted curve, though single readings scatter.
% is set by controls: 0 for no effect and ±100 for the full control effect.

The first test in a line: Drug repurposing screens with cells derived from glioblastoma tumor samples (AID 1345199). Note: nearly all actives have a fitted effect of over 40% in size. The following applies: GBM patient neurospheres viability, ATP luminescence, 48 h; at 45.9 µM (top of the series); tumour line B. In a few lines:
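Four patient lines of CD133+ GBM neurospheres were screened at several concentrations; hits were retested in those lines plus three slower-growing GBM lines, using 48-hour treatment and ATP-based viability.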
For `N#Cc1c(N(CC(=O)O)CC(=O)O)sc(C(=O)O)c1CC(=O)O`, the activity, negative = cell killing was -0.252% (inactive).

Consider `CCC[C@H](N[C@@H](C)C(=O)N1[C@@H]2CCCC[C@H]2C[C@H]1C(=O)O)C(=O)OCC`, for which the activity, negative = cell killing was -14% (inactive).

As to `CN1CCN2c3ncccc3Cc3ccccc3C2C1` (centres undefined), the activity, negative = cell killing was -0.787% (inactive).

On to `COc1ccnc(CS(=O)c2nc3ccc(OC(F)F)cc3[nH]2)c1OC` (centres undefined), for which the activity, negative = cell killing was -25.5% (inactive).

For the compound `CC(C)(CO)[C@@H](O)C(=O)NCCC(=O)O`, the activity, negative = cell killing was 1.18% (inactive).

With `CCCCCCCCCCCCCCCC(=O)O[C@H]1[C@@H](O)[C@@H](O)[C@@H]([C@H](NC(=O)[C@@H]2C[C@@H](CCC)CN2C)[C@H](C)Cl)O[C@@H]1SC`, the activity, negative = cell killing was -20% (inactive).

For `CCCCC(F)(F)[C@@]1(O)CC[C@H]2[C@H](CC(=O)[C@@H]2CCCCCCC(=O)O)O1`, the activity, negative = cell killing was -4.88% (inactive).

With `O=C(O)c1nc(=O)[nH]c(=O)[nH]1`, the activity, negative = cell killing is 0.794% (inactive).

On to `N#CC(c1ccc(Cl)cc1)c1c(Cl)cc(-n2ncc(=O)[nH]c2=O)cc1Cl` (centres undefined), for which the activity, negative = cell killing was -18.3% (inactive).

Turning to `CC[C@H]1OC(=O)[C@H](C)[C@@H](O[C@H]2C[C@@](C)(OC)[C@@H](O)[C@H](C)O2)[C@H](C)[C@@H](O[C@@H]2O[C@H](C)C[C@H](N(C)C)[C@H]2O)[C@](C)(O)C[C@H](C)C(=NOCOCCOC)[C@H](C)[C@@H](O)[C@]1(C)O`, the activity, negative = cell killing was -8.15% (inactive).

Still in this test, the particulars now being: GBM patient neurospheres viability, ATP luminescence, 48 h; at 45.9 µM (top of the series); tumour line D.
Take `O=C(CCCN1CCN(c2ccc(F)cc2)CC1)NC1c2ccccc2CSc2ccccc21` (centres undefined): the activity, negative = cell killing is -27.4% (inactive).

As for `COc1cc2c(cc1OC)CC(=O)N(CCCN(C)C[C@H]1Cc3cc(OC)c(OC)cc31)CC2`, the activity, negative = cell killing is -19.2% (inactive).

For `O=C(Nc1cccc2c(=O)cc(-c3nn[nH]n3)oc12)c1ccc(OCCCCc2ccccc2)cc1`, the activity, negative = cell killing is -5.85% (inactive).

In the case of `CN1CC(=O)N2C(Cc3c([nH]c4ccccc34)[C@H]2c2ccc3c(c2)OCO3)C1=O` (some centres undefined), the activity, negative = cell killing is -11.4% (inactive).

In the case of `CC(C)CN(C[C@@H](O)[C@H](Cc1ccccc1)NC(=O)O[C@H]1CO[C@H]2OCC[C@H]21)S(=O)(=O)c1ccc(N)cc1`, the activity, negative = cell killing was -22.5% (inactive).

Turning to `N#Cc1c(N(CC(=O)O)CC(=O)O)sc(C(=O)O)c1CC(=O)O`, the activity, negative = cell killing is 0.729% (inactive).

As for `CCC[C@H](N[C@@H](C)C(=O)N1[C@@H]2CCCC[C@H]2C[C@H]1C(=O)O)C(=O)OCC`, the activity, negative = cell killing is -19.1% (inactive).

Regarding `CN1CCN2c3ncccc3Cc3ccccc3C2C1` (centres undefined), the activity, negative = cell killing was -14.6% (inactive).

As to `COc1ccnc(CS(=O)c2nc3ccc(OC(F)F)cc3[nH]2)c1OC` (centres undefined), the activity, negative = cell killing was -22.5% (inactive).

Regarding `CC(C)(CO)[C@@H](O)C(=O)NCCC(=O)O`, the activity, negative = cell killing was -3.38% (inactive).

In the case of `CCCCCCCCCCCCCCCC(=O)O[C@H]1[C@@H](O)[C@@H](O)[C@@H]([C@H](NC(=O)[C@@H]2C[C@@H](CCC)CN2C)[C@H](C)Cl)O[C@@H]1SC`, the activity, negative = cell killing is -15.1% (inactive).

For the compound `CCCCC(F)(F)[C@@]1(O)CC[C@H]2[C@H](CC(=O)[C@@H]2CCCCCCC(=O)O)O1`, the activity, negative = cell killing was -10.8% (inactive).

On to `O=C(O)c1nc(=O)[nH]c(=O)[nH]1`, for which the activity, negative = cell killing was 6.49% (inactive).

Turning to `CC[C@H]1OC(=O)[C@H](C)[C@@H](O[C@H]2C[C@@](C)(OC)[C@@H](O)[C@H](C)O2)[C@H](C)[C@@H](O[C@@H]2O[C@H](C)C[C@H](N(C)C)[C@H]2O)[C@](C)(O)C[C@H](C)C(=NOCOCCOC)[C@H](C)[C@@H](O)[C@]1(C)O`, the activity, negative = cell killing was 4.24% (inactive).

(Values after PubChem BioAssay (NCATS).)
